Test results published in the supplement of paper PMC6555819.

Experiments:
Experiment in all cases: PBM binding z-score (relative to random genomic background probes); higher = stronger binding; sequences stand for … in GC…GCGATTGACAGCGTAGAATGAAGG
[1] = test system: FXR:RXRa (NR concentration 270 nM, RXRa partner concentration 90 nM)
Summary of the method: (§1)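 Probes were double-stranded and carried 34-nt variable regions with direct-repeat seeds, single-nucleotide variants, half-site ablations and random human genomic background sequences, printed on custom Agilent 4×180K protein-binding microarrays. Arrays were incubated 1 h with ligand-free nuclear receptor dimers in PBS pH 7.4, 2% milk, 0.02% Triton X-100, 1 mM DTT, 0.2 mg/mL BSA and 0.4 mg/ml salmon testes DNA. Antibodies against each partner (one per run) detected binding, and scanned fluorescence was regression-normalized. Binding z-scores use the random background probes as reference.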

[2] = test system: LXRa:RXRa (NR concentration 270 nM, RXRa partner concentration 90 nM)
Summary of the method: as §1

[3] = test system: LXRa homodimer (NR concentration 270 nM)
Summary of the method: as §1

[4] = test system: LXRb:RXRa (NR concentration 270 nM, RXRa partner concentration 90 nM)
Summary of the method: as §1

[5] = test system: LXRb homodimer (NR concentration 270 nM)
Summary of the method: as §1

[6] = test system: PPARa:RXRa (NR concentration 270 nM, RXRa partner concentration 90 nM)
Summary of the method: as §1

[7] = test system: PPARg:RXRa (NR concentration 180 nM, RXRa partner concentration 90 nM)
Summary of the method: as §1

[8] = test system: PPARg:RXRa 270nM:90nM, anti-RXR (NR concentration 270 nM, RXRa partner concentration 90 nM)
Summary of the method: as §1

[9] = test system: PPARg:RXRa 30nM:10nM, anti-RXR (NR concentration 30 nM, RXRa partner concentration 10 nM)
Summary of the method: as §1

[10] = test system: PPARg:RXRa 90nM:30nM, anti-RXR (NR concentration 90 nM, RXRa partner concentration 30 nM)
Summary of the method: as §1

Sequence	PBM binding z-score [1]	PBM binding z-score [2]	PBM binding z-score [3]	PBM binding z-score [4]	PBM binding z-score [5]	PBM binding z-score [6]	PBM binding z-score [7]	PBM binding z-score [8]	PBM binding z-score [9]	PBM binding z-score [10]
GAAGACAGGTGAAACGCAGGTAACTCAGGGTGGC	0.0149	0.318	-0.652	-0.0898	-0.743	1.14	0.681	0.383	-0.249	-0.0724
TCACATAGGTAAAGGTGAAAGTCGAACGATATGA	1.25	1.8	0.139	1.69	-0.00674	3.07	2.67	3.48	4.04	3.75
GCTAGTTGGTCGGTAAAAGGTCACACACCGGTCG	3.17	4.03	3.77	3.81	0.63	4.74	5.58	6.73	4.85	6.87
TCCCGGAGGACACGAAAGGTCAGAGCTCGACATC	3.13	3.95	2.89	2.93	-0.374	3.45	1.51	2.59	2.05	2.49
CGAACTAGATCAGAACAGGACAGTGAAGGATGAT	-0.267	-0.369	-0.16	-0.794	-0.0768	-0.51	0.886	-0.506	0.112	-0.125
ATCGAAAGGTCTACGAGGTGAGTATACACCGTTT	0.287	0.343	-0.515	0.353	-0.0521	1.03	0.797	0.573	0.114	0.523
AGAATGAGGTTGAGATCAGGGAAACAGAATACAT	0.277	0.207	-0.104	0.224	-0.585	0.66	0.524	0.227	0.329	0.246
TCCTATAGGTAAATGCTAGGTGAAAGTCCGATCT	0.02	0.489	-0.157	0.379	-0.293	1.16	0.318	1.7	2.99	2.19
TAGCCTAGGTGAGATCGGGCCAGTATACGCTATA	-0.31	-0.533	-0.692	-0.901	-0.702	-0.453	0.201	-0.291	-0.335	-0.319
ACCATTAGTTGACTTAGGGCAACCGATACGACGC	0.502	0.629	0.679	0.464	0.693	0.273	1.06	0.133	0.182	0.582
TCTGCTAGGTCAACGATGGTCGGCTAATCTGCTA	3.06	2.14	-0.28	1.11	-0.00978	2.9	2.1	3.01	1.81	2.42
ATCGAAAGGTCGTGAGGTTAGTATACAGAAAGGC	5.61	4.18	0.638	3.63	0.777	5.04	3.95	4.19	1.92	3.08
CCTATTAGTTGACCATAAGGGCAACCGGAGCTCG	0.775	0.432	0.625	0.404	0.814	0.657	0.421	0.473	-0.154	0.171
TGAATGAGGTTATAAGATCAAGGAACGTTGCAAA	1.48	1.44	-0.207	0.961	0.00759	3.01	1.79	2.39	1.08	1.89
CCGTCTGGGGCAAGGTTACCATAACGCACAGCCA	0.304	0.595	-0.295	0.486	-1.06	1.47	1.66	2.36	0.376	1.93
TCTCGGAGGACACGAAAGGTCAGACCTCGACATC	3.09	3.69	3.12	3.51	-0.0358	3.57	1.38	2.68	2.63	2.67
CGTCCAAGGTCAATGCTAGGTCAGTGACAGCATT	6.74	5.78	2.73	4.19	1.14	5.31	4.11	4.64	1.38	3.44
CTCGAAAGGTCGGTTCAGGTGAGTATACGGATAA	2.48	1.92	0.307	1.74	0.00585	2.86	0.546	1.36	0.0497	0.769
ACAGAAAGGTGAGTGAAGGTAACTCAGCTGGACG	1.15	0.894	-0.288	0.22	-0.612	1.81	1.25	1.23	0.0865	0.656
GCATATAGGTAGTACAAGGTGAAAGTCCGATTGT	1.03	0.23	-0.159	0.269	-0.562	1.16	0.674	0.733	0.197	0.775
CGTCCAAGGTCAATGCTAGGTGAGTGAAAGCATT	5.97	4.36	0.361	3.28	0.445	4.69	3.49	4	0.812	2.99
ACTAGCAGGCCAAATTTGGGTCACTCAAACAAAG	0.491	0.315	-0.377	0.947	-0.562	2.99	1.62	1.84	0.0732	1.04
TCTGCTAGGTCAACGATGGTCAGCAAATCTGCTA	3.33	2.48	-0.168	1.69	-0.321	3.27	2.79	3.15	2.13	2.56
TCATGTAGGTAATACAGGTGAAAGTCGGCATCTA	0.0966	0.506	0.125	0.469	-0.485	1.63	1.15	1.94	2.84	2.25
ATCGAAAGGTGGTGAGGTGAGTATACAGAAAGGC	0.483	0.31	0.284	0.389	0.161	0.744	0.668	0.261	0.347	0.438
